# Data as given in the supplement of paper PMC13380429.
# What was measured:
# [1] = tested on: Vero E6 infected with SARS-CoV-2; assay: morphology score (similarity to uninfected cells); higher = more like uninfected cells; conditions: 24 h
# [2] = tested on: Vero E6 infected with SARS-CoV-2; assay: SARS-CoV-2 infection rate relative to infected DMSO; higher = more infection, active = 60 or less; conditions: 24 h
SMILES,morphology score [1],SARS-CoV-2 infection rate [2]
Cc1cccc(C)c1NC(=O)c1ccc(N)cc1 [ameltolide] (10 µM),-0.146,109% (inactive)
C[C@H](NCc1ccc(OCc2ccccc2F)cc1)C(N)=O [priralfinamide] (10 µM),-0.175,114% (inactive)
Cn1cc(C2=C(c3ccc(Cl)cc3Cl)C(=O)NC2=O)c2ccccc21 (10 µM),0.00458,102% (inactive)
CC(C)[C@@H](CS(=O)(=O)C(C)C)N1C(=O)[C@@](C)(CC(=O)O)C[C@H](c2cccc(Cl)c2)[C@H]1c1ccc(Cl)cc1 (10 µM),-0.12,114% (inactive)
CCn1cc(C(=O)O)c(=O)c2cc(F)c(N3CCNCC3)nc21 [enoxacin] (10 µM),0.124,105% (inactive)
COc1cc(/C=C2\CCC/C(=C\c3ccc(O)c(OC)c3)C2=O)ccc1O [cyclovalone] (10 µM),0.0684,93% (inactive)
CC1(C)O[C@@H]2[C@@H](CO[C@@]3(COS(N)(=O)=O)OC(C)(C)O[C@@H]23)O1 [topiramate] (10 µM),0.00625,102% (inactive)
Cc1cccc(Oc2cnc(=O)[nH]c2)c1 [tolimidone] (10 µM),0.147,106% (inactive)
Cc1nnc(NS(=O)(=O)c2ccc(N)cc2)s1 [sulfamethizole] (10 µM),0.0585,108% (inactive)
Cc1ccc2c(Cl)cc(Cl)c(O)c2n1 [chlorquinaldol] (10 µM),0.0549,99% (inactive)
Nc1ncnc2c1ncn2C1CCCO1 (configuration not stated) (10 µM),0.029,103% (inactive)
C[C@]12CCC(=O)C=C1[C@@H]1C[C@@H]1[C@H]1[C@@H]3[C@@H]4C[C@@H]4[C@@]4(CCC(=O)O4)[C@@]3(C)CC[C@@H]12 [drospirenone] (10 µM),0.176,101% (inactive)
CCN1C[C@]2(COC(=O)c3ccccc3N3C(=O)C[C@H](C)C3=O)CC[C@H](OC)[C@@]34[C@@H]5C[C@H]6[C@H](OC)[C@@H]5[C@](O)(C[C@@H]6OC)[C@](O)([C@@H](OC)[C@H]23)[C@@H]14 [methyllycaconitine] (10 µM),0.00671,110% (inactive)
COC(=O)[C@H](CC(C)C)NC(=O)[C@@H](N)CC(C)C [leucylleucine-methyl-ester] (10 µM),0.113,99.5% (inactive)
OC(c1ccccc1)(c1ccccc1)C1CCNCC1 [azacyclonol] (10 µM),-0.109,110% (inactive)
O=S1(=O)N[C@H]2CCCN2c2ccccc21 (10 µM),0.0127,104% (inactive)
CCCCCCCCCCCCc1ccc(S(=O)(=O)Nc2nncs2)cc1 (10 µM),0.158,93% (inactive)
CCN(CC)CCNc1ccc(CO)c2sc3ccccc3c(=O)c12 [hycanthone] (0.833333 µM),0.244,82% (inactive)
CCCCOc1ccc(C(=O)Nc2ccc(F)cc2F)cc1 (10 µM),0.18,106% (inactive)
O=C(/C=C/c1ccc2ccccc2n1)c1ccncc1 (0.833333 µM),0.0453,104% (inactive)
O=C(Nc1cccnn1)N1CCC(=Cc2cccc(Oc3ccc(C(F)(F)F)cn3)c2)CC1 (10 µM),0.00817,104% (inactive)
Cc1c(N)nc([C@H](CC(N)=O)NC[C@H](N)C(N)=O)nc1C(=O)N[C@H](C(=O)N[C@H](C)[C@@H](O)[C@H](C)C(=O)N[C@H](C(=O)NCCc1nc(-c2nc(C(=O)NCCCNCCCCN)cs2)cs1)[C@@H](C)O)[C@@H](O[C@@H]1O[C@@H](CO)[C@@H](O)[C@H](O)[C@@H]1O[C@@H]1O[C@H](CO)[C@@H](O)[C@H](OC(N)=O)[C@@H]1O)c1cnc[nH]1 [bleomycetin] (0.833333 µM),0.128,111% (inactive)
O=C(O)CCC(=O)C(=O)O [2-oxoglutaric-acid] (10 µM),-0.135,110% (inactive)
Nc1nc(N)nc(NC2CC2)n1 [cyromazine] (10 µM),0.128,86.5% (inactive)
C=CC(=O)Nc1cccc(Oc2nc(Nc3ccc(N4CCN(C)CC4)cc3OC)ncc2Cl)c1 (0.833333 µM),-0.0953,115% (inactive)
COc1cc(OC)cc(N(CCNC(C)C)c2ccc3ncc(-c4cnn(C)c4)nc3c2)c1 [erdafitinib] (0.833333 µM),0.151,108% (inactive)
